This is an account of results in PubChem BioAssay (Tox21).

Active and inactive are the calls of the source. Unless noted, the call rests on the fitted dose curve; in most records, active means well fitted curve in the direction sought with a large enough effect in the repeat runs; inconclusive means weak or mixed curves; inactive means no such curve, though single readings can be large; an effect the other way counts as inactive or inconclusive.

Test [1] can be described thus: qHTS assay to identify small molecule antagonists of the glucocorticoid receptor (GR) signaling pathway - cell viability counter screen (AID 720693). Further: nearly all actives have a fitted effect of over 55% in size.
Test [2] can be described thus: qHTS assay for identifying genotoxic compounds that show differential cytotoxicity against isogenic chicken DT40 cell lines with known DNA damage response pathways - wild type cell line (AID 743012). Further: nearly all actives have a fitted effect of over 60% in size. Further: potency means the concentration at half of the fitted maximal effect. The procedure, abridged:
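Cells (DT40 wild type, 300/well) are treated with DMSO-dissolved compounds after a ~0.5 h pre-incubation and kept 40 h at 37 C/5% CO2. Viability is then measured by CellTiter-Glo luminescence following 30 min at room temperature.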

Test [3] is described as follows: qHTS assay to identify small molecule antagonists of the androgen receptor (AR) signaling pathway - cell viability counter screen (AID 743033; further: nearly all actives have a fitted effect of over 45% in size; further: potency means the concentration at half of the fitted maximal effect). For orientation: qHTS replaces the single test concentration by a dilution series.
A short description of test [4]: qHTS assay to identify small molecule antagonists of the androgen receptor (AR) signaling pathway using the MDA cell line - cell viability counter screen (AID 743041; further: nearly all actives have a fitted effect of over 45% in size). Put shortly:
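Same-well cytotoxicity was assessed by CellTiter-Fluor in MDA-kb2 AR-luc cells after 16 h of compound treatment under R1881 agonism.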

Test [5] in a line: qHTS assay to identify small molecule antagonists of the thyroid receptor (TR) signaling pathway - cell viability counter screen (AID 743064). Further: nearly all actives have a fitted effect of over 50% in size. Further: potency means the concentration at half of the fitted maximal effect. Put shortly: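 Plate GH3.TRE-Luc cells; incubate 4 h at 37 °C; add compound, then T3 to 1 nM final; incubate 23.5 h; add CellTiter-Fluor; incubate 30 min at 37 °C, 5% CO2; read fluorescence.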
Test [6] is described as follows: qHTS assay to identify small molecule antagonists of the thyroid receptor (TR) signaling pathway (AID 743065). Further: nearly all actives have a fitted effect of over 55% in size. Further: potency means the concentration at half of the fitted maximal effect. Put shortly:
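GH3.TRE-Luc rat pituitary cells (two TREs driving luciferase) were dosed with compound, then stimulated with 1 nM T3 (final) for 23.5 h at 37 C. ONE-Glo luminescence was the read-out, with CellTiter-Fluor fluorescence as the cytotoxicity counter-screen.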

In test [7] the test system is thyroid hormone receptor (rat, GH3 cells). The test can be described thus: qHTS assay to identify small molecule agonists of the thyroid receptor (TR) signaling pathway (AID 743066; calls by dose curve).
A short description of test [8]: qHTS assay to identify small molecule antagonists of the estrogen receptor alpha (ER-alpha) signaling pathway - cell viability counter screen (AID 743074; calls by dose curve;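 further: HEK293 cells carrying ER-alpha-UAS-bla reporter stimulated with 17beta-estradiol; nearly all actives have a fitted effect of over 45% in size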).
The nature of test [9]: qHTS assay to identify small molecule antagonists of the estrogen receptor alpha (ER-alpha) signaling pathway using the BG1 cell line - cell viability counter screen (AID 743081).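 Further: compound given together with 17beta-estradiol as the ER stimulus; series mostly up to about 70 µM; nearly all actives have a fitted effect of over 45% in size.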
In test [10] the target is Aromatase (Homo sapiens) (UniProt P11511). The test can be described thus: qHTS assay to identify aromatase inhibitors (AID 743083). Further: nearly all actives have a fitted effect of over 55% in size. Further: potency means the concentration at half of the fitted maximal effect.
The target in test [11] is Estrogen receptor (Homo sapiens) (UniProt P03372). In words: qHTS assay to identify small molecule antagonists of the estrogen receptor alpha (ER-alpha) signaling pathway (AID 743069; active means well fitted curve in the direction sought with a large enough effect in the signal ratio in the repeat runs, not every such curve was filed as active; inconclusive means weak or mixed curves, or effect the other way; inactive means no such curve, though single readings can be large or run the other way; the % refers to the signal ratio). Put shortly:
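Reporter cells (ER-alpha-bla, HEK293 background) are conditioned overnight in stripped-serum medium (2% charcoal-stripped FBS). Compound and 17beta-estradiol exposure runs 18 hr at 37C, 5% CO2.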

The target is the same in test [12]. The test can be described thus: qHTS assay to identify small molecule agonists of the estrogen receptor alpha (ER-alpha) signaling pathway (AID 743075; calls by dose curve;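 further: HEK293 GripTite cells with ER-alpha and UAS-driven beta-lactamase reporter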; further: potency means the concentration at half of the fitted maximal effect).
Test [13] is described as follows: qHTS assay for identifying genotoxic compounds that show differential cytotoxicity against isogenic chicken DT40 cell lines with known DNA damage response pathways - Rad54/Ku70 mutant cell line (AID 743015). Further: nearly all actives have a fitted effect of over 60% in size. Further: potency means the concentration at half of the fitted maximal effect.
In test [14] the target is Estrogen receptor (Homo sapiens) (UniProt P03372). The test can be described thus: qHTS assay to identify small molecule agonists of the estrogen receptor alpha (ER-alpha) signaling pathway using the BG1 cell line (AID 743079). Further: nearly all actives have a fitted effect of over 20% in size. Further: potency means the concentration at half of the fitted maximal effect.
Test [15] can be described thus: qHTS assay to identify small molecule antagonists of the estrogen receptor alpha (ER-alpha) signaling pathway using the BG1 cell line (AID 743080; calls by dose curve;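 further: BG1 cells stimulated with 17beta-estradiol alongside compound; series mostly up to about 70 µM; nearly all actives have a fitted effect of over 25% in size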). The procedure, abridged: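 BG1-Luc-4E2 cells (endogenous full-length ER-alpha, stable 4×ERE-luciferase) were starved 5 days in phenol-red-free medium with 10% charcoal-stripped FBS, plated 24 h, then given compound plus 17beta-estradiol for 21.5 h at 37 C; ONE-Glo luminescence read after 30 min.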

A short description of test [16]: qHTS assay for identifying genotoxic compounds that show differential cytotoxicity against isogenic chicken DT40 cell lines with known DNA damage response pathways - Rev3 mutant cell line (AID 743014). Further: nearly all actives have a fitted effect of over 55% in size. Further: potency means the concentration at half of the fitted maximal effect.
The target of test [17] is Androgen receptor (Homo sapiens) (UniProt P10275). The test can be described thus: qHTS assay to identify small molecule antagonists of the androgen receptor (AR) signaling pathway (AID 743035; active means well fitted inhibition curve with a large enough effect in the signal ratio in the repeat runs, not every such curve was filed as active; inconclusive means weak or mixed curves, or effect the other way; inactive means no such curve, though single readings can be large or run the other way; the % refers to the signal ratio). Put shortly:
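Antagonism is scored as loss of R1881-driven beta-lactamase reporter expression in HEK293 cells carrying the reporter under a UAS element, after 16 h co-treatment at 37C and a 2 h room-temperature FRET substrate read.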

Test [18] shares this target. In words: qHTS assay to identify small molecule agonists of the androgen receptor (AR) signaling pathway using the MDA cell line (AID 743040; further: nearly all actives have a fitted effect of over 20% in size). Put shortly:
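Human breast carcinoma MDA-kb2 reporter cells (MMTV-luc, AR/GR elements) were treated for 16 h at 37C in 0% CO2 following a 5 h settling period. Signal was quantified by ONE-Glo luminescence.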

Test [19] has the same target. In words: qHTS assay to identify small molecule antagonists of the androgen receptor (AR) signaling pathway using the MDA cell line (AID 743042; further: nearly all actives have a fitted effect of over 55% in size). The procedure, abridged: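 MDA-kb2 breast carcinoma cells carrying MMTV-luciferase (AR/GR responsive) were co-treated with compounds and the agonist R1881 for 16 h at 37C. Inhibition read as ONE-Glo luminescence; CellTiter-Fluor fluorescence measured in parallel for cytotoxicity.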

Androgen receptor (Homo sapiens), sequence (P10275 whole entry, looked up): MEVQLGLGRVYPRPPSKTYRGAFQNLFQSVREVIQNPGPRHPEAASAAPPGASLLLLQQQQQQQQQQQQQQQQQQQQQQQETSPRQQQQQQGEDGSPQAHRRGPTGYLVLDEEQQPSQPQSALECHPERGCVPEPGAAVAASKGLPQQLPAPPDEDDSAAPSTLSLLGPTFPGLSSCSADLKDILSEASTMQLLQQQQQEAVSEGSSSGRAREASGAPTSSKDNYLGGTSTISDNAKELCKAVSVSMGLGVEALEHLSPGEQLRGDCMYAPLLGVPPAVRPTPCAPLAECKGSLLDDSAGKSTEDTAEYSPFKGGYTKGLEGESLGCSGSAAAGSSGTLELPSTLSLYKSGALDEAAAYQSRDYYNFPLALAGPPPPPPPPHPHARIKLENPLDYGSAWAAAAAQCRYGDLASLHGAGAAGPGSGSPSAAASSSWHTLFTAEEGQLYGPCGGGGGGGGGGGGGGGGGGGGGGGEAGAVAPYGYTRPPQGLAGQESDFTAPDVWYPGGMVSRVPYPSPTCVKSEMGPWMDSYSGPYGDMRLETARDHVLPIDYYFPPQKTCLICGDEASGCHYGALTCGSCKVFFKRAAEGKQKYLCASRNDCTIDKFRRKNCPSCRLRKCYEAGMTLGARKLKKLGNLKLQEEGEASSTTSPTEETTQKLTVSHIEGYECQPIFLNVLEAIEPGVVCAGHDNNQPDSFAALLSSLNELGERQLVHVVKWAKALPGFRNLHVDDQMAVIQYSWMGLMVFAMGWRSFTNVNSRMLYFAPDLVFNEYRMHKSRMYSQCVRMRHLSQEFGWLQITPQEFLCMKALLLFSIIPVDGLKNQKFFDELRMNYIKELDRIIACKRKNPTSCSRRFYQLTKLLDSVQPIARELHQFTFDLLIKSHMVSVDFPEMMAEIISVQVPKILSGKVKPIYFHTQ
Aromatase (Homo sapiens), sequence (P11511 whole entry, looked up): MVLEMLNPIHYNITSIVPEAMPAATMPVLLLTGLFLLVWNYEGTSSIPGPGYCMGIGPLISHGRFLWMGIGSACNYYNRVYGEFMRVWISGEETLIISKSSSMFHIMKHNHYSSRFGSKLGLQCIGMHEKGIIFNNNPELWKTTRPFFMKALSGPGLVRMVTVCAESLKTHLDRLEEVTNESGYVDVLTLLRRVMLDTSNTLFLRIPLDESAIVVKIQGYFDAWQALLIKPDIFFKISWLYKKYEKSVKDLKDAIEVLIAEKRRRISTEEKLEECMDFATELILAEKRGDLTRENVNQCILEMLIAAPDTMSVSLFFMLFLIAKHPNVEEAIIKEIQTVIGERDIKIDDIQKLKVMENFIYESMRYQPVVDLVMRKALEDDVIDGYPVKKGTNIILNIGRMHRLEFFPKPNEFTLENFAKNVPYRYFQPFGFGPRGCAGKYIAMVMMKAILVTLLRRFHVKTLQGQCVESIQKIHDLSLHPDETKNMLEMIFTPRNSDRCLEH
Estrogen receptor (Homo sapiens), sequence (P03372 whole entry, looked up): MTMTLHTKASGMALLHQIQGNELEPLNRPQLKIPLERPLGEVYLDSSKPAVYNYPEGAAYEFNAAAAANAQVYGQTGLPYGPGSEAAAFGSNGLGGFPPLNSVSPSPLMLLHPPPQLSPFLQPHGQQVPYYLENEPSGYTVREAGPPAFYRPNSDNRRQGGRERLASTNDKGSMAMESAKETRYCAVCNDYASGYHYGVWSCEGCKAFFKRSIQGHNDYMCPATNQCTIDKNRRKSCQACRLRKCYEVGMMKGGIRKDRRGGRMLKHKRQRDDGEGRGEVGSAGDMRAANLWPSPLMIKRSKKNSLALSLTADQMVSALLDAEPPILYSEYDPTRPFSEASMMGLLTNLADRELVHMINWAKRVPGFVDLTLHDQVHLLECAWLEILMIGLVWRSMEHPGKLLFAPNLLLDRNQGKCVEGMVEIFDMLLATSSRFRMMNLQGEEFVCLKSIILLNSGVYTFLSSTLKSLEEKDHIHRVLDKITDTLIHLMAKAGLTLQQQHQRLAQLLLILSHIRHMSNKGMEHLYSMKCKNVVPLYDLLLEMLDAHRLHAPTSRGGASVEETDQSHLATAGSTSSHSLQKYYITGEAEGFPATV

For the compound `CCCCC(CC)(CO)CO`, the Potency result in test [1], in test [2], in test [3], in [4], in [5] and in test [6] was “inactive” each time. Moreover, the Potency result in [7], in test [9] and in test [10] was “inactive” in each case. The compound was classed as inactive in test [8].
As for `Cc1cccc(OCCOc2cccc(C)c2)c1`, the Potency result in [1], in [2], in [3], in [4], in test [5] and in test [11] was “inactive” throughout. Besides, the Potency entry in [12], in test [9] and in test [10] was “inactive” each time. The outcome in [8] was inactive.
As to `COc1ccc2[nH]c(S(=O)Cc3ncc(C)c(OC)c3C)nc2n1` (stereo not given), the Potency entry in [1], in test [3], in test [4], in test [7], in test [11] and in test [14] was “inactive” each time. Also, the Potency result in [15], in test [9] and in test [10] was “inactive” throughout. The Potency in [2] and in [13] was 29.8 µM (active) in each case. Besides, the call in test [8] was inactive.
Regarding `CN(C)C/C=C(/c1ccc(Br)cc1)c1cccnc1`, the Potency result in test [1], in test [3], in test [4], in [7] and in test [10] was “inactive” throughout. The Potency was 29.8 µM (active) in [2] and 10.6 µM (active) in test [5]. Moreover, the outcome in [8] was inactive.
Consider `Cc1ccccc1N=Nc1ccc(N=Nc2c(O)ccc3ccccc23)c(C)c1`, for which the Potency result in test [1], in test [16], in test [3], in [4], in test [5] and in [6] was “inactive” throughout. Besides, the Potency result in test [7], in [11], in test [15] and in test [10] was “inactive” in each case. Further, the result in test [8] was inactive. The Potency is 10.7 µM [inconclusive] (active) in test [12] and 8.41 µM (active) in test [14].
For `C=CC(=O)OCCOC(=O)CCC(=O)O`, the Potency entry in test [1], in [16], in [13], in test [3], in test [4] and in test [5] was “inactive” each time. Further, the Potency result in [6], in test [7] and in [9] was “inactive” in each case. Besides, in test [8], the compound was called inactive.
`CC(=O)O[C@@H]1C(=O)O[C@@H]2[C@H]1OC(=O)[C@@H]2OC(C)=O`: the Potency entry in [1], in test [3], in test [4], in [5], in [6] and in [7] was “inactive” each time. For the same compound, the Potency result in test [11], in test [12], in test [15], in test [9] and in test [10] was “inactive” each time. Moreover, the Potency in test [2] is 26.6 µM (active). Besides, in [8], the compound was called inactive.
On to `CC(C)c1ccc2c(C(C)C)cc(C(C)C)c(S(=O)(=O)O)c2c1`, for which the Potency entry in test [1], in test [16], in test [13], in test [3], in [17] and in test [18] was “inactive” each time. Besides, the Potency entry in [4], in test [19], in test [7], in test [11], in test [12] and in test [14] was “inactive” in each case. Also, the Potency entry in [15], in [9] and in test [10] was “inactive” each time. For the same compound, the Potency in test [6] was 63.2 µM (active). Further, the outcome in test [8] was inactive.
For `CCCCOc1ccc(CC(=O)NO)cc1`, the Potency entry in test [1], in test [3], in [4], in test [5], in test [6] and in test [7] was “inactive” throughout. The Potency result in test [9] and in [10] was “inactive” in each case. Also, the Potency in test [16] was 12.7 µM (active).
Take `CCCC(=O)OCC`: the Potency result in test [1], in test [3], in test [4], in test [6], in test [7] and in test [11] was “inactive” in each case. The Potency entry in [12], in [14], in [9] and in test [10] was “inactive” throughout. For the same compound, in [13], the Potency is 68.6 µM (active). Further, the outcome in [8] was inactive.
For `C=CC(=O)OCC(C)OCC(C)OCC(C)OC(=O)C=C` (stereo not given), the Potency in test [2] is 15.4 µM (active); in [16], 19.3 µM (active); in test [13], 17.2 µM (active); in test [3], 54.9 µM (active); in [5], 38.6 µM (active); in [6] it was 24.3 µM (active). The Potency in [12] is 61.7 µM [activator] (active); in [10], 43.3 µM (active). In addition, the Potency entry in [4] and in test [9] was “inactive” each time. In addition, the call in test [8] was inactive.
